# PubChem BioAssay
# Values without a mark were called inactive. For some assays here: Results with a measured potency or affinity are listed apart. The source made the active and inactive calls. Unless noted, how the calls were made is not given here.
# What was measured:
# [1] = antimalarial activity against Dd2 strain (AID 2302;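 active means growth inhibition above 50% at the single 2 µM test dose, taken to imply half-maximal potency below 2 µM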;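 further: 0% = DMSO untreated growth and 100% = chloroquine plus artemisinin killed control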); conditions: P. falciparum Dd2 in RBCs, LDH growth readout, 72 h; at 2 µM; stronger effect = higher value
# [2] = HepG2 cytotoxicity, primary screen, cytotoxicity control for P. falciparum antimalarial project, cell-based, ATP luminescence (AID 2303;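 active means inhibition above 50%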;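 further: 0% = DMSO wells and 100% = digitonin-killed cells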); conditions: HepG2 viability, 24-48 h, at 10 µM, stronger effect = higher value
# [3] = biological target: L-lactate dehydrogenase (Plasmodium falciparum (isolate CDC / Honduras)) (UniProt Q27743); experiment: PfLDH activity inhibition – cell lysate, 3D7 strain, counter-screen for P. falciparum growth inhibition project (AID 2304);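 further: 0% = vehicle and 100% = reference inhibitor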; conditions: P. falciparum 3D7 crude extract, LDH APAD/NBT absorbance; at 2 µM; stronger effect = higher value
# [4] = inhibition of 3D7 malaria parasite growth – strain 3D7 (AID 2306);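 further: 0% = DMSO wells and 100% = chloroquine plus artemisinin control wells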; conditions: P. falciparum 3D7 erythrocytic growth, LDH absorbance, 72 h; at 2 µM; stronger effect = higher value
# [5] = biological target: Calcium-dependent protein kinase 1 (Plasmodium falciparum (isolate 3D7)) (UniProt P62344); experiment: PfCDPK1 kinase inhibitors, biochemical, TCAMS library (AID 1159585; cut-off not given, nearly all actives have IC50 up to about 0.98 µM;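 further: inhibitors leave more ATP so luminescence rises with inhibition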); conditions: recombinant PfCDPK1, Kinase-Glo ATP depletion luminescence
# [6] = biological target: Plasmodium falciparum protein kinase 6 (PK6, PF3D7_1337100) (UniProt Q8IDW1); experiment: PfPK6 kinase inhibitors, biochemical, TCAMS library (AID 1159586); conditions: recombinant PfPK6, Kinase-Glo ATP depletion luminescence
# [7] = biological target: Protein kinase 7 (PK7), Plasmodium falciparum 3D7 (PF3D7_0213400) (UniProt Q7YTF7); experiment: inhibition of Plasmodium PK7 catalytic activity – biochemical, TCAMS antimalarial set, Kinase-Glo luminescence (AID 1159587); conditions: recombinant PfPK7, Kinase-Glo ATP depletion luminescence
# [8] = biological target: Calcium-dependent protein kinase 4 (Plasmodium falciparum (isolate 3D7)) (UniProt Q8IBS5); experiment: PfCDPK4 kinase inhibitors, biochemical, TCAMS library (AID 1159588; cut-off not given, nearly all actives have IC50 up to about 0.91 µM); conditions: recombinant PfCDPK4, Kinase-Glo ATP depletion luminescence
# Chain of Calcium-dependent protein kinase 4 (Plasmodium falciparum (isolate 3D7)) (Q8IBS5 whole entry, looked up): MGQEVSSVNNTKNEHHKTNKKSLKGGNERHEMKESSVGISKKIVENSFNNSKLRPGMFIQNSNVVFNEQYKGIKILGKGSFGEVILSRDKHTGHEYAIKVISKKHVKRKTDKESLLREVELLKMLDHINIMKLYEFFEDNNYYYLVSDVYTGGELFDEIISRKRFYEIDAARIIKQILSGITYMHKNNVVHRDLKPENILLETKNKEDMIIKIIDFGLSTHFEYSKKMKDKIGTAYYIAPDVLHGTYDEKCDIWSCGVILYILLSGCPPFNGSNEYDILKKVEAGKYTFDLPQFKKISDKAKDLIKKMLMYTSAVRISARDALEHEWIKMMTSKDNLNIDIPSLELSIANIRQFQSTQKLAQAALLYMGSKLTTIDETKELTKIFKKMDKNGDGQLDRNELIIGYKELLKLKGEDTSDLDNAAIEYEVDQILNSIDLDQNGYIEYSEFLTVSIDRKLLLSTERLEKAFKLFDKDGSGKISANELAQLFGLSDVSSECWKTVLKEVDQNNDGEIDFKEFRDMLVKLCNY
# Chain of Plasmodium falciparum protein kinase 6 (PK6, PF3D7_1337100) (Q8IDW1 1-305): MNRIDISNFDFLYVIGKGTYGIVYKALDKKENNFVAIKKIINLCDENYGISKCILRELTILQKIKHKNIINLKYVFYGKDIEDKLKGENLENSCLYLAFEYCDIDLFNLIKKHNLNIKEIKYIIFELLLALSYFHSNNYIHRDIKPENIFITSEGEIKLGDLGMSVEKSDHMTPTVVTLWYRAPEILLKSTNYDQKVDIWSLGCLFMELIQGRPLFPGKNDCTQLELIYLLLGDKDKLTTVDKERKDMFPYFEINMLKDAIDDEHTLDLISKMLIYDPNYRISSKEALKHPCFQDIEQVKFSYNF
# Chain of Calcium-dependent protein kinase 1 (Plasmodium falciparum (isolate 3D7)) (P62344 whole entry, looked up): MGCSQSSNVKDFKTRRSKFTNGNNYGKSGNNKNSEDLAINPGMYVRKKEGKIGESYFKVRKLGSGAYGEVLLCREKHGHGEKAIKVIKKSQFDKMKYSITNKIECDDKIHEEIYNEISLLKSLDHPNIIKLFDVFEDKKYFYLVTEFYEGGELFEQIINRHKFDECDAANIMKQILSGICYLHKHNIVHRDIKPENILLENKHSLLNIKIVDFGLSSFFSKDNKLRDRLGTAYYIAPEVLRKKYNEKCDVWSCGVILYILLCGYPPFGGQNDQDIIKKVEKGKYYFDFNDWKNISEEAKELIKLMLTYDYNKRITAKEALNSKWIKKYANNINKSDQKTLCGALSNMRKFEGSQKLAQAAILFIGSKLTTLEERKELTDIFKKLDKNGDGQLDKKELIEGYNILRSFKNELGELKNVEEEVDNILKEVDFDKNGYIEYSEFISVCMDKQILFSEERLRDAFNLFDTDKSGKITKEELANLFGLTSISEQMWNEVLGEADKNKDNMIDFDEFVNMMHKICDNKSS
# Chain of L-lactate dehydrogenase (Plasmodium falciparum (isolate CDC / Honduras)) (Q27743 whole entry, looked up): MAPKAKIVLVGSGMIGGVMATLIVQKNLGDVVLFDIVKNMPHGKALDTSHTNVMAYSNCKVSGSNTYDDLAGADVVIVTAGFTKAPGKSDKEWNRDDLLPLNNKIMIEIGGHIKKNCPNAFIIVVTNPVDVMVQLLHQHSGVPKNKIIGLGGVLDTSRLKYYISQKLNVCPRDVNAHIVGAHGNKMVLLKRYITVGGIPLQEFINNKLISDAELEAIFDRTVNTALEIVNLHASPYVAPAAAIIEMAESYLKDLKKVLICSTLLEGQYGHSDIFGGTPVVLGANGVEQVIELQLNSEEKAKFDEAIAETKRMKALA
# Chain of Protein kinase 7 (PK7), Plasmodium falciparum 3D7 (PF3D7_0213400) (Q7YTF7 1-343): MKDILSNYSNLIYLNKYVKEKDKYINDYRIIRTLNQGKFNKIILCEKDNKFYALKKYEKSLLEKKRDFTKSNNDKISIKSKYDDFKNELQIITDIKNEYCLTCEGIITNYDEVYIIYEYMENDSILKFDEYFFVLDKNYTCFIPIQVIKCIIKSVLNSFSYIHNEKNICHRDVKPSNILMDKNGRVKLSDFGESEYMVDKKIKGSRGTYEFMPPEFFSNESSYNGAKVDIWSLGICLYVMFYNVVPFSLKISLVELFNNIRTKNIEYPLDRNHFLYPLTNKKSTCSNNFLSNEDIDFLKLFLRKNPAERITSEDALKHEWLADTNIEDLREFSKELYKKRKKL
Structure (SMILES),growth inhibition [1],inhibition [2],inhibition [3],growth inhibition [4],outcome [5],outcome [6],outcome [7],outcome [8]
Cc1cccc2[nH]cc(C3CCN(CCC4CCN(C(=O)/C=C/c5ccc(Cl)c(Cl)c5)CC4)CC3)c12,8%,13%,2%,91% (active),inactive,inactive,inactive,inactive
O=C(/C=C/c1ccc(Cl)c(Cl)c1)NCCCCCCN1CCN(C(=O)Nc2cc(F)cc(F)c2)CC1,-1%,23%,-1%,86% (active),inactive,inactive,inactive,inactive
Cn1nc(C(F)(F)F)c(-c2ccc(F)cc2)c1NC(=O)Nc1ccc(F)cc1F,98% (active),11%,-2%,100% (active),inactive,inactive,inactive,inactive
N=C(N)c1ccc(-c2cc3ccc(C(=N)N)cc3[nH]2)cc1,99% (active),18%,-2%,99% (active),inactive,inactive,inactive,inactive
Cc1ccccc1Oc1nc2ccccc2nc1SCC(=O)NC(C)C,55% (active),-14%,-1%,97% (active),inactive,inactive,inactive,inactive
Cc1nc(SCC(=O)N2CCCC2=O)c2c(C)c(C)sc2n1,0%,45%,2%,96% (active),inactive,inactive,inactive,inactive
CCCC(CNCc1ccccc1)CNc1cc(=O)c2ccccc2[nH]1 (stereo not given),21%,2%,3%,86% (active),inactive,inactive,inactive,inactive
COc1cc2nc(N3CCC(NC(=O)c4cccc(N(C)C)c4)CC3)nc(N)c2cc1OC,0%,6%,1%,98% (active),inactive,inactive,inactive,inactive
CC=CC1CCNC(C(O)c2ccnc3ccc(OC)cc23)C1 (stereo not given),1%,-2%,3%,91% (active),inactive,inactive,inactive,inactive
COc1ccc2nccc([C@@H](O)CN3CCC(NCc4cc5cc([N+](=O)[O-])ccc5[nH]4)CC3)c2c1,57% (active),29%,4%,99% (active),inactive,inactive,inactive,inactive
